Results on ten compounds are retold here after the supplement of paper PMC12024424.

Molecules are shown by their SMILES. Structures can show the parent of a compound that is named as a salt.

The test system of this experiment is Staphylococcus aureus Sa2 (MRSA, cystic fibrosis isolate). In words: growth reduction vs untreated control (OD550); higher = stronger antibacterial activity. The conditions noted are these: 0.1 mM; 24 h. The protocol:
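Single-dose screen of the MedChem Express Drug Repurposing Library (0.1 mM, 1% DMSO) against planktonic MRSA S. aureus Sa2 (CF isolate) in TSB in 96-well plates, 37 °C aerobic, 24 h. Assays were run in triplicate and repeated twice.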
Compound `C=C[C@@H]1C[C@]1(NC(=O)[C@@H]1C[C@@H]2CN1C(=O)[C@H](C(C)(C)C)NC(=O)O[C@@H]1C[C@H]1CCCCCc1nc3ccc(OC)cc3nc1O2)C(=O)NS(=O)(=O)C1CC1` [Grazoprevir potassium salt] came in with a growth reduction of 97.2%. `COC(=O)[C@]12CCC(C)(C)C[C@H]1[C@H]1C(=O)C=C3[C@@]4(C)C=C(C#N)C(=O)C(C)(C)[C@@H]4CC[C@@]3(C)[C@]1(C)CC2` [Bardoxolone methyl] showed a growth reduction of 100%.

Compound `CCN1CCN(Cc2ccc(-c3cc4c(N[C@H](C)c5ccccc5)ncnc4[nH]3)cc2)CC1` registered a growth reduction of 100%. In the case of `Nc1ccc(S(=O)(=O)Nc2cnc3c(Cl)cccc3n2)cc1` [Chloroquinoxaline sulfonamide], the growth reduction is 91.6%. Next, `Cc1cc(CC(C)CC(C)(C)C)n(O)c(=O)c1` (stereo not given) [Piroctone olamine]: 100%. Next, `CCCCCCCCc1ccc(CCC(N)(CO)CO)cc1` [Fingolimod (hydrochloride)]: 100%; `Cc1ccc(C#Cc2ccc(S(=O)(=O)N[C@H](Cc3c[nH]c4ccccc34)C(=O)O)s2)cc1`: 98.4%. Next, `CC(C)(C)NC(=O)N[C@H](C(=O)N1C[C@H]2[C@@H]([C@H]1C(=O)NC(CC1CCC1)C(=O)C(N)=O)C2(C)C)C(C)(C)C` (stereo not given in full) [Boceprevir]: 91.4%; `CNC(=O)c1cc(Oc2ccc(NC(=O)Nc3ccc(Cl)c(C(F)(F)F)c3)c(F)c2)ccn1` [Regorafenib (Hydrochloride)]: 100%; `COc1cc2ncnc(Nc3ccc(F)c(Cl)c3)c2cc1NC(=O)/C=C/CN1CCCCC1` [Dacomitinib]: 100%.
